# Several values for one entry are separate records, joined by “and”; a condition that tells them apart may be missing. Equal values may be shown once. A number with no mark means an inactive call. Inconclusive results are not listed. Where a call stands in place of a potency, no number is given. Activity calls are given as the source filed them. Unless noted, calls come from the whole dose curve; as a rule, active = well fitted curve in the direction sought with a large enough effect; inconclusive = small, poorly fitted or top-dose-only effect, or another doubt; inactive = no such curve, though single readings can be large; an effect the other way counts as inactive or inconclusive.
# Key:
# [1] = qHTS assay for small molecule agonists of the antioxidant response element (ARE) signaling pathway measured by Nrf2-dependant transcriptional activity (AID 720636; active = well fitted curve in the direction sought with a large enough effect in the repeat runs; an effect the other way counts as inactive or inconclusive)
# In short: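 ARE-luc HepG2 cells carrying an Nrf2-responsive luciferase reporter were plated in medium with 1% dialyzed FBS, left 6 hr at 37 C to attach, then exposed to compound for 16 hr. Luciferase luminescence was read after ONE-Glo addition.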
# [2] = qHTS assay for small molecule antagonists of the retinoid-related orphan receptor gamma (ROR-gamma) signaling pathway - cell viability counter screen (AID 720652; active = well fitted curve in the direction sought with a large enough effect in the repeat runs; an effect the other way counts as inactive or inconclusive;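 note: CHO reporter cells with doxycycline-induced ROR-gamma expression; series mostly up to about 92 µM; compound exposure lasted 16 hr before ATP read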)
# In short: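 Cytotoxicity counter screen: intracellular ATP (CellTiter-Glo luminescence) measured in the doxycycline-induced CHO RORE-luciferase reporter line after 16 hr compound exposure at 37 C, 5% CO2.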
# [3] = qHTS assay for small molecule agonists of the antioxidant response element (ARE) signaling pathway measured by Nrf2-dependant transcriptional activity - cell viability counter screen (AID 720653; active = well fitted curve in the direction sought with a large enough effect in the repeat runs; an effect the other way counts as inactive or inconclusive); details: ARE-bla HepG2 viability, CellTiter-Glo ATP luminescence, 16 h; max response: hits give low values
# In short: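 Cytotoxicity counter screen: intracellular ATP quantified by CellTiter-Glo luminescence in the same ARE-bla HepG2 plates, after 16 h compound exposure and a 2 h beta-lactamase substrate step.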
# [4] = qHTS Assay for Identifying Gametocytocidal Compounds (AID 743244); note: potency is the fitted concentration of half-maximal effect;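 for max response: actives lower the fluorescent signal which means gametocytes are killed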; details: P. falciparum 3D7 stage III-V gametocytes, alamarBlue, 72 h; max response: hits give low values
# In short: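 In this qHTS viability screen, late-stage 3D7 gametocytes are incubated with compound for 72 h, then with alamarBlue for 24 h; reduced resorufin fluorescence marks killing.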
# [5] = qHTS assay for cell viability of HEK293 cells (AID 743288); details: ATP luminescence (CellTiter-Glo), 18 h; max response: hits give low values; note: nearly all actives have a fitted effect of over 50% in size
# In short: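 Quantitative high-throughput screen: compounds were pinned onto parental HEK293 cells (2,000 per well) after a minimum 5 h settling at 37 C, incubated 18 h at 37 C, and intracellular ATP measured by luciferase luminescence.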
# [6] = qHTS assay for cell viability of the p53RE-bla HCT-116 cell line (AID 743292); note: nearly all actives have a fitted effect of over 55% in size
# In short: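 CellSensor p53RE-bla HCT-116 cells, 4,000/well, preincubated 5 h at 37 C, then exposed to compounds in DMSO for 16 h at 37 C. Viability read as CellTiter-Glo luminescence (intracellular ATP) after 30 min at room temperature.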
# [7] = qHTS for compounds that reverse cellular toxicity of Amyloid beta (A-beta) peptide in yeast: LOPAC Validation Assay (AID 720559); details: Potency: rescue of growth toxicity; note: potency is the fitted concentration of half-maximal effect
# In short: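 Activity is expressed relative to DMSO and an equimolar ferric chloride/clioquinol mix. Compounds were pinned into medium with A-beta-expressing yeast, grown 48 hr at 30 C, then read by absorbance at 600 nm.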
# [8] = qHTS for Activators of Parkin Expression: LOPAC Validation Assay (NLuc Reporter) (AID 720572)
# In short: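 Compound effects on Parkin promoter activity were measured as NanoLuc luminescence after 24 h at 37 C. The neuronal reporter line also carried FLuc, which was read first. LOPAC compounds were tested at 7 concentrations, with normalization to DMSO (0%) and positive control (100%).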
# [9] = qHTS for Activators of Parkin Expression: LOPAC Validation Assay (FLuc Reporter) (AID 720573)
# In short: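 A neuronal cell line harbouring FLuc and NLuc reporters behind the Parkin promoter was exposed to compounds for 24 h. Firefly luciferase signal, measured after 10 min with detection reagent, was scaled to DMSO and positive-control wells.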
# [10] = target: T1, Hexokinase-4 (Homo sapiens) + Glucokinase regulatory protein (Homo sapiens) (UniProt P35557+Q14397); test: qHTS assay for inhibitors of recombinant human GCK-GKRP interaction: Diaphorase-coupled assay (AID 743205)
# T1 sequence (P35557 whole entry, looked up): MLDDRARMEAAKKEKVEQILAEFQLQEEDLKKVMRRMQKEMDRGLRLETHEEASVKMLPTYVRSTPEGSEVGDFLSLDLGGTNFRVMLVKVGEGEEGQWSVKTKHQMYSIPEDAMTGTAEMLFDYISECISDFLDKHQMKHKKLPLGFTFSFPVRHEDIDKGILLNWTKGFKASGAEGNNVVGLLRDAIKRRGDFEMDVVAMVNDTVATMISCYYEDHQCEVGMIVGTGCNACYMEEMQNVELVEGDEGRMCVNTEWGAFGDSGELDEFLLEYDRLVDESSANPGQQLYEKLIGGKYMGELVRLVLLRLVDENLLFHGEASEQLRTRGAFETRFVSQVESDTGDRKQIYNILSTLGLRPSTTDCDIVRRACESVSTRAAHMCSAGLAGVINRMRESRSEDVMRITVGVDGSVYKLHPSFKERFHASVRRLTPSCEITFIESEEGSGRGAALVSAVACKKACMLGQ
# T1 sequence (Q14397 whole entry, looked up): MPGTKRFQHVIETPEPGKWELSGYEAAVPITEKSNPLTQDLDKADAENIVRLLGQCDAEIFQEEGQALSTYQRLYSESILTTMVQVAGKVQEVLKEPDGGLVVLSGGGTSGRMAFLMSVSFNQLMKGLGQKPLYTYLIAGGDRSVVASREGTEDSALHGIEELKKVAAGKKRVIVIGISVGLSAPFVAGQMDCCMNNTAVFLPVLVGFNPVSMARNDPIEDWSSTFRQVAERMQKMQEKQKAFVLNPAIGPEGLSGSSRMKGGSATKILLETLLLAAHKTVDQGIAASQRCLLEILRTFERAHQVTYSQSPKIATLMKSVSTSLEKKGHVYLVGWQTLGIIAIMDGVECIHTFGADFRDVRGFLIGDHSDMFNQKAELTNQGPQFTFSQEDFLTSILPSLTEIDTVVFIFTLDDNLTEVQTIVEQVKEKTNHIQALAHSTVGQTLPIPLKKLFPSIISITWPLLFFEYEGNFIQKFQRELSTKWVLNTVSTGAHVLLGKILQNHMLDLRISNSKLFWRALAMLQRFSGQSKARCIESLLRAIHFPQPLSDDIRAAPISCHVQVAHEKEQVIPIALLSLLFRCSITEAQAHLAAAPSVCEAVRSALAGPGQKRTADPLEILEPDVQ
# In short: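 Inhibitors of the GCK–GKRP complex relieve GKRP suppression of GCK, detected through a G6PDH–diaphorase cascade reducing resazurin. Human GST-GCK and FLAG-GKRP are used at 10 nM with 5 mM glucose and 0.4 mM ATP.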
# [11] = target: T1, Hexokinase-4 (Homo sapiens) + Glucokinase regulatory protein (Homo sapiens); test: qHTS assay for inhibitors of recombinant human GCK-GKRP interaction: ADP-Glo assay (AID 743206)
# In short: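 Pin-transferred compounds meet a 15 nM GST-GCK/15 nM FLAG-GKRP/2 uM S6P mix (dispense concentrations). ATP is then added to 0.4 mM final with 5 mM glucose, and the reaction runs 60 min at room temperature. ADP is quantified luminescently.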
# [12] = target: T1, Hexokinase-4 (Homo sapiens) + Glucokinase regulatory protein (Homo sapiens); test: qHTS assay for inhibitors of recombinant human GCK-GKRP interaction: HTRF assay (AID 743207)
# In short: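 Steps: dispense GCK–GKRP complex (5 nM each, GST- and FLAG-tagged) with 2 uM S6P; pin in compounds; add XL665/Eu-cryptate-labelled antibodies; incubate 60 min at room temperature; read time-resolved FRET at 665 and 615 nm.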
compound,measurement,setting,value
Nc1ccc(O)c(C(=O)O)c1,Potency,[1],inactive
same,Potency,[2],inactive
same,max response,[3],-2.51% and -1.43%
same,max response,[4],11.4%
same,max response,[5],-0.669% and -7.83%
same,Potency,[6],inactive
CN(C)CCCO[C@@H]1[C@H]2OC(C)(C)O[C@H]2O[C@@H]1[C@H](O)CO,Potency,[7],inactive
same,Potency,[8],inactive
same,Potency,[9],inactive
same,outcome,[10],inactive
same,Potency,[11],inactive
same,Potency,[12],inactive
same,max response,[4],19.5%
c1cnc2c(c1)ccc1cccnc12,Potency,[7],inactive
same,Potency,[8],inactive
same,Potency,[1],inactive
same,max response,[3],-9.05%
same,outcome,[10],inactive
same,Potency,[11],inactive
same,Potency,[12],inactive
same,Potency,[4],1870 nM (active)
same,Potency,[6],inactive
CN(C)c1nc2c(Br)c(Br)c(Br)c(Br)c2[nH]1,Potency,[7],inactive
same,Potency,[9],inactive
same,outcome,[10],inactive
same,Potency,[11],inactive
same,Potency,[12],inactive
same,max response,[4],21.9%
Cc1ccc(C(=O)O[C@H](C(=O)O)[C@@H](OC(=O)c2ccc(C)cc2)C(=O)O)cc1 (tested in a mixture with another compound),Potency,[7],inactive
same,Potency,[9],inactive
same,outcome,[10],inactive
same,Potency,[11],inactive
same,Potency,[12],inactive
same,max response,[4],-5.55%
O=C(O)c1cc(O)c(O)c(O)c1,Potency,[1],inactive
same,Potency,[2],inactive
same,max response,[3],-28.5%
same,max response,[5],-7.89%
same,Potency,[6],inactive
NCCCCCCCCCCN,Potency,[7],inactive
same,Potency,[8],inactive
same,Potency,[9],inactive
same,outcome,[10],inactive
same,Potency,[11],inactive
same,max response,[4],2.17%
NO,Potency,[7],inactive
same,Potency,[9],inactive
same,outcome,[10],inactive
same,Potency,[11],inactive
same,Potency,[12],inactive
same,max response,[4],-10.7%
C#C[C@]1(O)CC[C@H]2[C@@H]3CCc4cc(O)ccc4[C@H]3CC[C@@]21C,Potency,[1],inactive
same,Potency,[2],inactive
same,max response,[3],6.34% and 7.49%
same,max response,[4],16.7%
same,max response,[5],-11.3% and -0.854%
same,Potency,[6],inactive
c1ccc(-c2ccccn2)nc1,Potency,[7],inactive
same,Potency,[8],inactive
same,Potency,[9],inactive
same,outcome,[10],inactive
same,Potency,[11],inactive
same,Potency,[12],inactive
same,max response,[4],29.6%
CCCCCCCCCCCCCCCCCC(=O)O,Potency,[1],inactive
same,Potency,[2],inactive
same,max response,[3],-2.11% and 6.03% and 17.1%
same,max response,[4],-10.4%
same,max response,[5],-8.42% and -6.66% and -3.76%
same,Potency,[6],inactive
CCCCC#Cc1nc(NC)c2ncn([C@@H]3O[C@H](CO)[C@@H](O)[C@H]3O)c2n1,Potency,[7],inactive
same,Potency,[9],inactive
same,outcome,[10],inactive
same,Potency,[11],inactive
same,Potency,[12],inactive
same,max response,[4],34.4%
NC[C@H]1O[C@@H](n2cnc3c(N)ncnc32)[C@H](O)[C@@H]1O,Potency,[7],inactive
same,Potency,[8],inactive
same,Potency,[9],inactive
same,outcome,[10],inactive
same,Potency,[11],inactive
same,max response,[4],-2.15%
N#C/C(=C\c1ccc(O)c(O)c1)C(=O)c1ccc(O)c(O)c1,Potency,[7],inactive
same,Potency,[8],inactive
same,Potency,[9],inactive
same,outcome,[10],inactive
same,Potency,[11],inactive
same,max response,[4],10.5%
CNc1ncnc2c1ncn2[C@@H]1O[C@H](CO)[C@@H](O)[C@H]1O,Potency,[7],inactive
same,Potency,[8],inactive
same,Potency,[9],inactive
same,outcome,[10],inactive
same,Potency,[11],inactive
same,max response,[4],31.8%
NC(N)=NC(=O)c1nc(Cl)c(N2CCCCCC2)nc1N,Potency,[7],inactive
same,Potency,[9],inactive
same,outcome,[10],inactive
same,Potency,[11],inactive
same,Potency,[12],inactive
same,Potency,[4],891 nM (active)
Nc1ncnc2c1ncn2[C@@H]1O[C@H](COP(=O)(O)OP(=O)(O)OP(=O)(O)OP(=O)(O)OC[C@@H]2O[C@H](n3cnc4c(N)ncnc43)[C@@H](O)[C@H]2O)[C@@H](O)[C@H]1O,Potency,[7],8200 nM (active)
same,Potency,[9],inactive
same,outcome,[10],inactive
same,Potency,[11],inactive
same,Potency,[12],inactive
COc1cc(OC)c(/C=C2/C(=O)Nc3ccccc32)c(OC)c1,Potency,[7],inactive
same,Potency,[8],inactive
same,Potency,[9],inactive
same,outcome,[10],inactive
same,Potency,[11],inactive
same,max response,[4],33.5%

# Source: PubChem BioAssay (NCATS)
